The source of these data is PubChem BioAssay (NCI).

The nature of experiment [1]: NCI Yeast Anticancer Drug Screen. Data for the rad50 strain (AID 155).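 Note: 0% = growth of vehicle-only cultures of the same strain.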 Particulars: S. cerevisiae rad50 strain growth inhibition, active compounds read high. The method in brief: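 Yeast carrying a defined DNA repair defect were exposed to test compounds, and growth was compared with vehicle-treated controls to give percent inhibition.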
Experiment [2] in a line: NCI Yeast Anticancer Drug Screen. Data for the mec2-1 strain (AID 157). Particulars: S. cerevisiae mec2-1 strain, active compounds read high. The method in brief: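 Yeast mec2-1 mutant treated with compound. Readout: growth inhibition vs vehicle controls.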
A short description of experiment [3]: NCI Yeast Anticancer Drug Screen. Data for the sgs1 mgt1 strain (AID 161).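 Note: 0% = growth of cultures given vehicle only.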 Particulars: S. cerevisiae sgs1 mgt1 strain, active compounds read high. In short, it runs like this: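 Read-out: growth inhibition vs vehicle controls. Cells: mutant yeast strain deficient in DNA damage repair.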
Experiment [4] in a line: NCI Yeast Anticancer Drug Screen. Data for the cln2 rad14 strain (AID 165).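 Note: 0% = growth equal to vehicle treated cultures.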 Particulars: S. cerevisiae cln2 rad14 strain, active compounds read high. In short, it runs like this: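 cln2 rad14 yeast strain; compound exposure; growth inhibition read vs vehicle controls.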
Experiment [5] can be described thus: NCI Yeast Anticancer Drug Screen. Data for the bub3 strain (AID 167). Particulars: S. cerevisiae bub3 mutant strain, active compounds read high. The method in brief:
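Compounds were applied to a genetically altered yeast strain carrying a cell-cycle control defect. Growth inhibition was scored against vehicle-treated controls.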

A short description of experiment [6]: NCI Yeast Anticancer Drug Screen. Data for the mlh1 rad18 strain (AID 175). Particulars: S. cerevisiae mlh1 rad18 strain growth inhibition, active compounds read high. The method in brief:
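Yeast w/ defined DNA-repair lesions; compound exposure; growth vs vehicle controls → % inhibition.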

The mark [7] stands for this setting: at 5.0 µM (retest, dose inferred, filed as 0.5).
The mark [8] stands for this setting: at 50.0 µM (retest, dose inferred, filed as 5.0).

The panel holds about 79,000 compounds, 15% with a hit somewhere; the sample as a whole holds those more often. Unmarked numbers belong to inactive results. The source made the active and inactive calls. Cut-off read from the data, not from the text of the source: active = growth inhibition above about 70%; inactive = the rest.

Turning to `CCC[CH2][Sn]1([CH2]CCC)[O]CC(CN(C)Cc2ccccc2)[O]1` (centres undefined), the growth inhibition was 3% in experiment [1] (setting [7]); 3% in experiment [1] (setting [8]); 88.7% (active) in experiment [1] (at 50.0 µM); 12% in experiment [2] (setting [7]); 12% in experiment [2] (setting [8]); 90.1% (active) in experiment [2] (at 50.0 µM). Besides, the growth inhibition in experiment [3] (setting [7]) was -5%; in experiment [3] (setting [8]) it was -5%; in experiment [3] (at 50.0 µM), 20.2%; in experiment [4] (setting [7]), -2%; in experiment [4] (setting [8]) it was -2%; in experiment [4] (at 50.0 µM), 89.2% (active). The growth inhibition in experiment [5] (setting [7]) is -1%; in experiment [5] (setting [8]), -1%; in experiment [5] (at 50.0 µM), 87.5% (active); in experiment [6] (setting [7]) it was 0%; in experiment [6] (setting [8]), 0%; in experiment [6] (at 50.0 µM) it was 81.8% (active).
For `c1ccc([CH2][Pb]([c]2ccccc2)([c]2ccccc2)[c]2ccccc2)cc1`, the growth inhibition in experiment [1] (setting [7]) was 96% (active); in experiment [1] (setting [8]), 96% (active); in experiment [1] (at 50.0 µM), 97.2% (active); in experiment [2] (setting [7]), 97% (active); in experiment [2] (setting [8]), 99% (active); in experiment [2] (at 50.0 µM), 99.2% (active). The growth inhibition is 97% (active) in experiment [3] (setting [7]); 98% (active) in experiment [3] (setting [8]); 98.7% (active) in experiment [3] (at 50.0 µM); 95% (active) in experiment [4] (setting [7]); 95% (active) in experiment [4] (setting [8]); 98.5% (active) in experiment [4] (at 50.0 µM). Also, the growth inhibition in experiment [5] (setting [7]) was 98% (active); in experiment [5] (setting [8]), 97% (active); in experiment [5] (at 50.0 µM), 99% (active); in experiment [6] (setting [7]) it was 97% (active); in experiment [6] (setting [8]) it was 97% (active); in experiment [6] (at 50.0 µM), 99.2% (active).
Regarding `Cc1cc(N(CCCl)CCCl)ccc1CN1CCCN(Cc2ccc(N(CCCl)CCCl)cc2C)C1c1cccc(F)c1`, the growth inhibition in experiment [1] (setting [7]) was 6%; in experiment [1] (setting [8]) it was 97% (active); in experiment [1] (at 50.0 µM), 40.8%; in experiment [2] (setting [7]), -27%; in experiment [2] (setting [8]), 99% (active); in experiment [2] (at 50.0 µM), 18%. Also, the growth inhibition in experiment [3] (setting [7]) is 1%; in experiment [3] (setting [8]) it was 98% (active); in experiment [3] (at 50.0 µM), 80.5% (active); in experiment [4] (setting [7]), 2%; in experiment [4] (setting [8]) it was 97% (active); in experiment [4] (at 50.0 µM), -0.15%. Also, the growth inhibition in experiment [5] (setting [7]) is 3%; in experiment [5] (setting [8]), 98% (active); in experiment [5] (at 50.0 µM), 2.15%; in experiment [6] (setting [7]), 8%; in experiment [6] (setting [8]), 95% (active); in experiment [6] (at 50.0 µM), 76.5% (active).
For the molecule `CN(C)CCN(C)P12(Oc3ccccc3O1)Oc1c(Cl)c(Cl)c(Cl)c(Cl)c1O2`, the growth inhibition in experiment [1] (setting [7]) was -8%; in experiment [1] (setting [8]), 6%; in experiment [1] (at 50.0 µM), 99% (active); in experiment [2] (setting [7]) it was 9%; in experiment [2] (setting [8]), 14%; in experiment [2] (at 50.0 µM) it was 99.2% (active). For the same molecule, the growth inhibition in experiment [3] (setting [7]) was -10%; in experiment [3] (setting [8]), 9%; in experiment [3] (at 50.0 µM), 99% (active); in experiment [4] (setting [7]), -19%; in experiment [4] (setting [8]), 22%; in experiment [4] (at 50.0 µM), 99.1% (active). In addition, the growth inhibition is -10% in experiment [5] (setting [7]); 12% in experiment [5] (setting [8]); 99.1% (active) in experiment [5] (at 50.0 µM); 0% in experiment [6] (setting [7]); 16% in experiment [6] (setting [8]); 97.6% (active) in experiment [6] (at 50.0 µM).
In the case of `O=C(O)c1cc[c]([Hg])cc1`, the growth inhibition in experiment [1] (setting [7]) is -1%; in experiment [1] (setting [8]) it was 5%; in experiment [1] (at 50.0 µM) it was 38.4%; in experiment [2] (setting [7]) it was -2%; in experiment [2] (setting [8]), 3%; in experiment [2] (at 50.0 µM), 25.6%. The growth inhibition in experiment [3] (setting [7]) was 1%; in experiment [3] (setting [8]) it was 5%; in experiment [3] (at 50.0 µM) it was 36%; in experiment [4] (setting [7]) it was -3%; in experiment [4] (setting [8]) it was -4%; in experiment [4] (at 50.0 µM) it was 2.65%. Further, the growth inhibition in experiment [5] (setting [7]) was 0%; in experiment [5] (setting [8]) it was -7%; in experiment [5] (at 50.0 µM), -5.4%; in experiment [6] (setting [7]), 1%; in experiment [6] (setting [8]), 3%; in experiment [6] (at 50.0 µM) it was 38.2%.
On to `NC1=C(c2nc(-c3ccccc3)cs2)C(c2ccc(Br)cc2)c2c(c3ccccc3oc2=O)O1` (centres undefined), for which the growth inhibition is 5% in experiment [1] (setting [7]); 99% (active) in experiment [1] (setting [8]); 0.8% in experiment [1] (at 50.0 µM); 6% in experiment [2] (setting [7]); 100% (active) in experiment [2] (setting [8]); 29.2% in experiment [2] (at 50.0 µM). Moreover, the growth inhibition was 7% in experiment [3] (setting [7]); 99% (active) in experiment [3] (setting [8]); 17.2% in experiment [3] (at 50.0 µM); 3% in experiment [4] (setting [7]); 99% (active) in experiment [4] (setting [8]); 42.4% in experiment [4] (at 50.0 µM). Besides, the growth inhibition in experiment [5] (setting [7]) is 4%; in experiment [5] (setting [8]) it was 99% (active); in experiment [5] (at 50.0 µM), 28.8%; in experiment [6] (setting [7]) it was 6%; in experiment [6] (setting [8]) it was 99% (active); in experiment [6] (at 50.0 µM), 46.1%.
As for `[Br][Sn]([CH]1CCCCC1)([CH]1CCCCC1)[CH]1CCCCC1`, the growth inhibition in experiment [1] (setting [7]) was 98% (active); in experiment [1] (setting [8]), 99% (active); in experiment [1] (at 50.0 µM) it was 98.6% (active); in experiment [2] (setting [7]), 100% (active); in experiment [2] (setting [8]) it was 100% (active); in experiment [2] (at 50.0 µM) it was 99.1% (active). Besides, the growth inhibition in experiment [3] (setting [7]) is 99% (active); in experiment [3] (setting [8]) it was 99% (active); in experiment [3] (at 50.0 µM), 98.5% (active); in experiment [4] (setting [7]) it was 57%; in experiment [4] (setting [8]) it was 98% (active); in experiment [4] (at 50.0 µM), 98.5% (active). Moreover, the growth inhibition in experiment [5] (setting [7]) was 23%; in experiment [5] (setting [8]), 99% (active); in experiment [5] (at 50.0 µM) it was 98.5% (active); in experiment [6] (setting [7]), 99% (active); in experiment [6] (setting [8]), 99% (active); in experiment [6] (at 50.0 µM), 98.8% (active).
Take `CCOP(=S)(OCC)SC(O)(C(F)F)C(F)F`: the growth inhibition in experiment [1] (setting [7]) was 5%; in experiment [1] (setting [8]), 34%; in experiment [1] (at 50.0 µM), 28.8%; in experiment [2] (setting [7]), -3%; in experiment [2] (setting [8]), 54%; in experiment [2] (at 50.0 µM), 22.9%. For the same molecule, the growth inhibition was 3% in experiment [3] (setting [7]); 62% in experiment [3] (setting [8]); 42% in experiment [3] (at 50.0 µM); -3% in experiment [4] (setting [7]); 32% in experiment [4] (setting [8]); 22.4% in experiment [4] (at 50.0 µM). The growth inhibition is -2% in experiment [5] (setting [7]); 69% in experiment [5] (setting [8]); 39.4% in experiment [5] (at 50.0 µM); 0% in experiment [6] (setting [7]); 78% (active) in experiment [6] (setting [8]); 30.7% in experiment [6] (at 50.0 µM).
